# The campaign covered roughly 2,300 compounds. About 170 (7.4%) were called active.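 How the source made its calls: active means over 5% cells positive for green fluorescent reporter, or over 2% positive for both it and APC stain; inactive means the rest, inconclusive results apart.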 The sample as a whole holds a higher share of actives than the screen did.
# Test: intrinsic compound fluorescence in ER-HoxA9 progenitors, confirmation, artefact control for AML myeloid differentiation project, cell-based, flow cytometry, GFP/APC, Cherry Pick01 (AID 651707);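 further: range taken on the double positive population between DMSO and positive control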
# Settings: no estrogen, GFP autofluorescence flow cytometry, active compounds read high
row,Compound,fluorescence response
1,CC/C(=N\NC(=O)c1ccccc1O)c1c(O)n(Cc2ccccc2)c(=O)[nH]c1=O,5.1% (active)

# — PubChem BioAssay AID651707 (NMMLSC, 2012)
